The nature of test [1]: NCI Yeast Anticancer Drug Screen. Data for the rad50 strain (AID 155).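 Note: 0% = growth of vehicle-only cultures of the same strain.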 The note with it: S. cerevisiae rad50 strain growth inhibition, active compounds read high. In outline: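 Yeast carrying a defined DNA repair defect were exposed to test compounds, and growth was compared with vehicle-treated controls to give percent inhibition.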
Test [2] can be described thus: NCI Yeast Anticancer Drug Screen. Data for the mec2-1 strain (AID 157). The settings on record: S. cerevisiae mec2-1 strain, active compounds read high. An outline of the steps: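 Yeast mec2-1 mutant treated with compound. Readout: growth inhibition vs vehicle controls.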
The nature of test [3]: NCI Yeast Anticancer Drug Screen. Data for the sgs1 mgt1 strain (AID 161).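 Note: 0% = growth of cultures given vehicle only.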 The note with it: S. cerevisiae sgs1 mgt1 strain, active compounds read high. An outline of the steps: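 Mutant yeast exposed to compound; growth scored against vehicle-only wells.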
The nature of test [4]: NCI Yeast Anticancer Drug Screen. Data for the cln2 rad14 strain (AID 165).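 Note: 0% = growth equal to vehicle treated cultures.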 The note with it: S. cerevisiae cln2 rad14 strain, active compounds read high. An outline of the steps: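 cln2 rad14 yeast strain; compound exposure; growth inhibition read vs vehicle controls.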
Test [5] in a line: NCI Yeast Anticancer Drug Screen. Data for the bub3 strain (AID 167). The note with it: S. cerevisiae bub3 mutant strain, active compounds read high. In outline:
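Compounds were applied to a genetically altered yeast strain carrying a cell-cycle control defect. Growth inhibition was scored against vehicle-treated controls.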

A short description of test [6]: NCI Yeast Anticancer Drug Screen. Data for the mlh1 rad18 strain (AID 175). The settings on record: S. cerevisiae mlh1 rad18 strain growth inhibition, active compounds read high. An outline of the steps: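 Yeast w/ defined DNA-repair lesions; compound exposure; growth vs vehicle controls → % inhibition.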
Where [7] appears, read: at 5.0 µM (retest, dose inferred, filed as 0.5).
Where [8] appears, read: at 50.0 µM (retest, dose inferred, filed as 5.0).

SMILES strings stand for the structures. About 79,000 compounds went through this panel and 15% of them were active in at least one assay; those are over-represented in the sample as a whole. Values without a mark were called inactive. Active and inactive are the calls of the source. Cut-off read from the data, not from the text of the source: active = growth inhibition above about 70%; inactive = the rest.

With `O=[N+]([O-])c1c(Cl)ccc2nsnc12`, the growth inhibition in test [1] (setting [7]) is 24%; in test [1] (setting [8]) it was 97% (active); in test [1] (at 50.0 µM), 99.4% (active); in test [2] (setting [7]), -27%; in test [2] (setting [8]), 97% (active); in test [2] (at 50.0 µM), 99.2% (active). Moreover, the growth inhibition is -14% in test [3] (setting [7]); 98% (active) in test [3] (setting [8]); 98.8% (active) in test [3] (at 50.0 µM); -56% in test [4] (setting [7]); 84% (active) in test [4] (setting [8]); 98.6% (active) in test [4] (at 50.0 µM). Further, the growth inhibition is -49% in test [5] (setting [7]); 96% (active) in test [5] (setting [8]); 98.5% (active) in test [5] (at 50.0 µM); -50% in test [6] (setting [7]); 97% (active) in test [6] (setting [8]); 99% (active) in test [6] (at 50.0 µM).
Take `CCOC(=O)/C(=C\c1ccc(Br)cc1)C(C)=O`: the growth inhibition is 28% in test [1] (setting [7]); 98% (active) in test [1] (setting [8]); 92.5% (active) in test [1] (at 50.0 µM); 29% in test [2] (setting [7]); 99% (active) in test [2] (setting [8]); 94.2% (active) in test [2] (at 50.0 µM). Further, the growth inhibition was 48% in test [3] (setting [7]); 98% (active) in test [3] (setting [8]); 93.5% (active) in test [3] (at 50.0 µM); 34% in test [4] (setting [7]); 98% (active) in test [4] (setting [8]); 92.5% (active) in test [4] (at 50.0 µM). Further, the growth inhibition was 71% (active) in test [5] (setting [7]); 99% (active) in test [5] (setting [8]); 92.3% (active) in test [5] (at 50.0 µM); 70% (active) in test [6] (setting [7]); 99% (active) in test [6] (setting [8]); 91.7% (active) in test [6] (at 50.0 µM).
As for `CN(c1ccccc1)N(C)c1ccccc1`, the growth inhibition in test [1] (setting [7]) was -1%; in test [1] (setting [8]), 22%; in test [1] (at 50.0 µM), 40.6%; in test [2] (setting [7]) it was -3%; in test [2] (setting [8]) it was -1%; in test [2] (at 50.0 µM), -3.45%. The growth inhibition in test [3] (setting [7]) is -5%; in test [3] (setting [8]) it was -16%; in test [3] (at 50.0 µM), -17.4%; in test [4] (setting [7]), 8%; in test [4] (setting [8]) it was 15%; in test [4] (at 50.0 µM), -33.2%. The growth inhibition was 5% in test [5] (setting [7]); 5% in test [5] (setting [8]); -7.8% in test [5] (at 50.0 µM); 3% in test [6] (setting [7]); 26% in test [6] (setting [8]); 4% in test [6] (at 50.0 µM).
In the case of `COc1ccc2nc3cc(Cl)ccc3c(NCCCN(Cc3cc(OC)c(OC)c(OC)c3)Cc3cc(OC)c(OC)c(OC)c3)c2c1`, the growth inhibition in test [1] (setting [7]) is 45%; in test [1] (setting [8]), 72% (active); in test [1] (at 50.0 µM), 62.4%; in test [2] (setting [7]), 29%; in test [2] (setting [8]), 58%; in test [2] (at 50.0 µM) it was 34.6%. Besides, the growth inhibition in test [3] (setting [7]) is 38%; in test [3] (setting [8]) it was 62%; in test [3] (at 50.0 µM) it was 45.6%; in test [4] (setting [7]), 32%; in test [4] (setting [8]), 43%; in test [4] (at 50.0 µM), 33.4%. Further, the growth inhibition in test [5] (setting [7]) is 37%; in test [5] (setting [8]), 83% (active); in test [5] (at 50.0 µM), 56.6%; in test [6] (setting [7]) it was 48%; in test [6] (setting [8]), 80% (active); in test [6] (at 50.0 µM), 73.5% (active).
Consider `Oc1ccc(C2(c3ccc(O)c(Cl)c3)CC3CCC2C3)cc1Cl` (stereo not given), for which the growth inhibition in test [1] (setting [7]) is 98% (active); in test [1] (setting [8]) it was 98% (active); in test [1] (at 50.0 µM) it was 98% (active); in test [2] (setting [7]), 99% (active); in test [2] (setting [8]), 99% (active); in test [2] (at 50.0 µM), 99.2% (active). In addition, the growth inhibition was 99% (active) in test [3] (setting [7]); 98% (active) in test [3] (setting [8]); 99.3% (active) in test [3] (at 50.0 µM); 99% (active) in test [4] (setting [7]); 98% (active) in test [4] (setting [8]); 99% (active) in test [4] (at 50.0 µM). Further, the growth inhibition in test [5] (setting [7]) is 99% (active); in test [5] (setting [8]), 98% (active); in test [5] (at 50.0 µM), 98.8% (active); in test [6] (setting [7]), 99% (active); in test [6] (setting [8]), 97% (active); in test [6] (at 50.0 µM), 98.7% (active).
Consider `c1cc[c]([Sn]([CH]2c3ccccc3-c3ccccc32)([CH]2c3ccccc3-c3ccccc32)[CH]2c3ccccc3-c3ccccc32)cc1`, for which the growth inhibition in test [1] (setting [7]) is 4%; in test [1] (setting [8]), 0%; in test [1] (at 50.0 µM), 95.2% (active); in test [2] (setting [7]), 5%; in test [2] (setting [8]) it was 2%; in test [2] (at 50.0 µM) it was 98% (active). Besides, the growth inhibition in test [3] (setting [7]) is -1%; in test [3] (setting [8]), -4%; in test [3] (at 50.0 µM) it was 95.5% (active); in test [4] (setting [7]), 3%; in test [4] (setting [8]), 6%; in test [4] (at 50.0 µM), 95% (active). Also, the growth inhibition in test [5] (setting [7]) was 2%; in test [5] (setting [8]), -3%; in test [5] (at 50.0 µM) it was 97.3% (active); in test [6] (setting [7]) it was 4%; in test [6] (setting [8]), 11%; in test [6] (at 50.0 µM), 96.3% (active).
As for `COc1cc2c(cc1OC)-c1nc(N)sc1CC2`, the growth inhibition in test [1] (setting [7]) was 2%; in test [1] (setting [8]), -4%; in test [1] (at 50.0 µM) it was 86.8% (active); in test [2] (setting [7]), -2%; in test [2] (setting [8]), -1%; in test [2] (at 50.0 µM) it was 85.5% (active). Moreover, the growth inhibition in test [3] (setting [7]) was 2%; in test [3] (setting [8]) it was -23%; in test [3] (at 50.0 µM), 81.8% (active); in test [4] (setting [7]) it was -4%; in test [4] (setting [8]) it was 4%; in test [4] (at 50.0 µM) it was 85.7% (active). For the same molecule, the growth inhibition in test [5] (setting [7]) was -2%; in test [5] (setting [8]), -4%; in test [5] (at 50.0 µM) it was 85.8% (active); in test [6] (setting [7]), -1%; in test [6] (setting [8]), 7%; in test [6] (at 50.0 µM) it was 88.3% (active).
Regarding `Clc1ccccc1C(Cc1c(Cl)cccc1Cl)Cn1ccnc1` (stereo not given), the growth inhibition is 74% (active) in test [1] (setting [7]); 78% (active) in test [1] (setting [8]); 99.8% (active) in test [1] (at 50.0 µM); 58% in test [2] (setting [7]); 78% (active) in test [2] (setting [8]); 99.8% (active) in test [2] (at 50.0 µM). Also, the growth inhibition in test [3] (setting [7]) was 70% (active); in test [3] (setting [8]) it was 91% (active); in test [3] (at 50.0 µM) it was 99.8% (active); in test [4] (setting [7]) it was 62%; in test [4] (setting [8]), 86% (active); in test [4] (at 50.0 µM), 98.8% (active). Besides, the growth inhibition is 75% (active) in test [5] (setting [7]); 95% (active) in test [5] (setting [8]); 99.7% (active) in test [5] (at 50.0 µM); 77% (active) in test [6] (setting [7]); 92% (active) in test [6] (setting [8]); 99.8% (active) in test [6] (at 50.0 µM).
As for `CCC[CH2][Sn]([CH2]CCC)([O]C(=O)Cc1ccc(F)cc1)[O]C(=O)Cc1ccc(F)cc1`, the growth inhibition in test [1] (setting [7]) was 27%; in test [1] (setting [8]), 27%; in test [1] (at 50.0 µM) it was 86.7% (active); in test [2] (setting [7]), 30%; in test [2] (setting [8]) it was 30%; in test [2] (at 50.0 µM), 81.5% (active). Moreover, the growth inhibition in test [3] (setting [7]) is 27%; in test [3] (setting [8]), 27%; in test [3] (at 50.0 µM), 83.3% (active); in test [4] (setting [7]) it was 16%; in test [4] (setting [8]), 16%; in test [4] (at 50.0 µM) it was 78.1% (active). Moreover, the growth inhibition is 21% in test [5] (setting [7]); 21% in test [5] (setting [8]); 76% (active) in test [5] (at 50.0 µM); 14% in test [6] (setting [7]); 14% in test [6] (setting [8]); 76.2% (active) in test [6] (at 50.0 µM).
`OC1CCCCC1Cc1ccc(Cl)cc1` (stereo not given): the growth inhibition was -2% in test [1] (setting [7]); 56% in test [1] (setting [8]); 90.5% (active) in test [1] (at 50.0 µM); 4% in test [2] (setting [7]); 26% in test [2] (setting [8]); 93.8% (active) in test [2] (at 50.0 µM). The growth inhibition in test [3] (setting [7]) was 4%; in test [3] (setting [8]) it was 31%; in test [3] (at 50.0 µM) it was 65.3%; in test [4] (setting [7]), -2%; in test [4] (setting [8]), 30%; in test [4] (at 50.0 µM), 90% (active). The growth inhibition in test [5] (setting [7]) is 32%; in test [5] (setting [8]), 97% (active); in test [5] (at 50.0 µM) it was 98.8% (active); in test [6] (setting [7]), -2%; in test [6] (setting [8]) it was 45%; in test [6] (at 50.0 µM), 93.4% (active).
